From the supplement of paper PMC10981050
Several values for one entry are separate records, joined by “and”; a condition that tells them apart may be missing. Equal entries are not always repeated. Structures can show the parent of a compound that is named as a salt.

Key:
Assay in all cases: cell viability relative to vehicle control; higher = less cytotoxic
Conditions in all cases: 10 µM
K562 = test system: K562
Outline: (§1)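 CRISPR-edited SRSF2 P95 mutant and isogenic wild-type clones of four leukaemia lines were screened against Selleck bioactive, kinase and epigenetic probe libraries, with identity-inconsistent compounds removed. Compounds were acoustically dispensed into 384-well plates at a single 10 µM dose, with 2000 cells in 50 µL medium per well. After 48 h, supernatant was removed and CellTiter-Glo luminescence was read. Viability was expressed as percent of the on-plate DMSO vehicle control, analysed in Genedata Screener.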

MARIMO = test system: MARIMO
Outline: as §1

MOLM14 = test system: MOLM14
Outline: as §1

OCI-AML2 = test system: OCI-AML2
Outline: as §1

SMILES | cell viability (K562; SRSF2 genotype: SRSF2 P95H/wt) | cell viability (K562; SRSF2 genotype: SRSF2 wt/wt) | cell viability (MARIMO; SRSF2 genotype: SRSF2 P95H/wt) | cell viability (MARIMO; SRSF2 genotype: SRSF2 wt/wt) | cell viability (MOLM14; SRSF2 genotype: SRSF2 P95H/wt) | cell viability (MOLM14; SRSF2 genotype: SRSF2 wt/wt) | cell viability (OCI-AML2; SRSF2 genotype: P95H/wt) | cell viability (OCI-AML2; SRSF2 genotype: wt/wt)
O=c1ccc2cc(O[C@@H]3O[C@H](CO)[C@@H](O)[C@H](O)[C@H]3O)c(O)cc2o1 [Aesculin (Esculin)] | 104% and 98.9% | 100% | 96.9% | 97.7% | 101% | 99.7% | 95.1% | 93.3%
N[C@@H]1C[C@H]1c1ccccc1 [Tranylcypromine (2-PCPA) HCl] | 109% and 112% | 115% | 98% | 107% | 97.7% | 97.5% | 94.1% | 85%
CC(C)C(Br)C(=O)NC(N)=O (configuration not stated) [Bromisoval] | 99.8% and 99.2% | 94.8% | 95.8% | 108% | 92% | 104% | 93.2% | 95%
Cc1cccc([C@H](C)c2c[nH]cn2)c1C [Dexmedetomidine] | 97.4% and 102% | 98.5% | 95.6% | 101% | 105% | 102% | 114% | 95.9%
CNCC(O)c1ccc(O)cc1 (configuration not stated) [Synephrine HCl] | 102% and 114% | 108% | 110% | 99.8% | 104% | 111% | 108% | 101%
CN1[C@@H]2CC[C@H]1C[C@@H](OC(=O)C(CO)c1ccccc1)C2 (some centres not stated) [Atropine sulfate] | 105% and 99.4% | 100% | 105% | 112% | 110% | 107% | 94% | 97.8%
C=C[C@]12CN(C)[C@@H]3[C@H]4CO[C@H](C[C@H]41)[C@]1(C(=O)Nc4ccccc41)[C@@H]32 [Gelsemine] | 91.8% and 88.5% | 87.9% | 87.9% | 97.5% | 96% | 90% | 90.1% | 90%
C=C1C[C@@H]2[C@H](CC[C@]3(C)C(=O)CC[C@@H]23)[C@@]2(C)C=CC(=O)C=C12 [Exemestane] | 93.7% and 96.7% | 100% | 82.8% | 92.6% | 80.3% | 94.3% | 90.2% | 91.2%
CN(C)[C@@H]1C(=O)C(C(N)=O)=C(O)[C@@]2(O)C(=O)C3=C(O)c4c(O)ccc(Cl)c4[C@@](C)(O)[C@H]3C[C@@H]12 [Chlortetracycline HCl] | 106% and 108% | 107% | 105% | 108% | 105% | 105% | 102% | 103%
C[C@]12CC[C@H]3[C@@H](CCC4=CC(=O)C=C[C@@]43C)[C@@H]1CC[C@@H]2O [Boldenone] | 99.7% and 103% | 110% | 101% | 104% | 105% | 110% | 113% | 111%
CN1[C@@H]2CC[C@H]1C[C@@H](OC(=O)[C@H](CO)c1ccccc1)C2 [Hyoscyamine (Daturine)] | 104% and 93.5% | 91.9% | 104% | 107% | 99.2% | 102% | 95.4% | 113%
COC(=O)Nc1nc2ccccc2[nH]1 [Carbendazim] | 35% and 44.4% | 51.9% | 36.2% | 31.8% | 58.5% | 49% | 60.5% | 52.2%
CC(C)C1=CC(=O)[C@@](C)(C2[C@H](O)C[C@@]3(C)[C@@H]4CC=C5[C@@H](CC[C@@H](OC6OCC(O)C(O)C6OC6OC(C)C(O)C(O)C6O)C5(C)C)[C@]4(C)C(=O)C[C@]23C)O1 (some centres not stated) [Picfeltarraenin IA] | 95.9% and 96.6% | 89.6% | 92.2% | 92.5% | 89.7% | 93.2% | 94.3% | 101%
C=C[C@H]1CN2CC[C@H]1C[C@H]2[C@H](O)c1ccnc2ccccc12 [Cinchonidine] | 87.9% and 96.3% | 94.8% | 94.6% | 97.5% | 85.7% | 97.8% | 95.2% | 92.1%
CCN1CC2(OC(=O)c3ccccc3NC(C)=O)CCC(OC)C34C1C(CC23)C1(O)CC(OC)C2CC4C1(O)C2OC (configuration not stated) [Lappaconitine] | 99.3% and 109% | 100% | 108% | 103% | 103% | 105% | 111% | 91.9%
COc1ccc(C=O)cc1 [p-Anisaldehyde] | 107% and 99.7% | 111% | 103% | 103% | 105% | 104% | 97.2% | 117%
O=C(NCC1CCOCC1)c1cnc(Nc2ccc(Cl)cc2Cl)nc1C(F)(F)F | 95% and 97.7% | 98% | 93.5% | 104% | 103% | 104% | 98.5% | 102%
Cc1ccccc1-n1c(Cn2ncc3c(N)ncnc32)nc2cccc(C)c2c1=O | 93.5% and 98.8% | 91.3% | 90.7% | 93.7% | 81.9% | 81.3% | 81.5% | 83.9%
COC1CC(OC2CCC3(C)C(CCC45OC46CCC(C(C)=O)C6(C)C(OC(C)=O)C(OC(=O)c4ccccc4)C35)C2)OC(C)C1OC1OC(C)C(O)C(OC)C1O (configuration not stated) [Tenacissoside I] | 92.5% and 93.1% | 93.8% | 88.2% | 100% | 91.9% | 92.5% | 95% | 106%
O=c1[nH]c2ccccc2n1C1CCN(Cc2ccc(-c3[nH]c4cc5ncnc5cc4nc3-c3ccccc3)cc2)CC1 | 56.9% and 65.9% | 61.7% | 66.5% | 76.2% | 53.6% | 43.6% | 48.8% | 47.9%

SMILES | cell viability (K562; SRSF2 genotype: SRSF2 P95H/wt) | cell viability (K562; SRSF2 genotype: SRSF2 wt/wt) | cell viability (MARIMO; SRSF2 genotype: SRSF2 P95H/wt) | cell viability (MARIMO; SRSF2 genotype: SRSF2 wt/wt) | cell viability (MOLM14; SRSF2 genotype: SRSF2 P95H/wt) | cell viability (MOLM14; SRSF2 genotype: SRSF2 wt/wt) | cell viability (OCI-AML2; SRSF2 genotype: P95H/wt) | cell viability (OCI-AML2; SRSF2 genotype: wt/wt)
CC1=C2C(=O)[C@H]3[C@@H](CC=C4C[C@@H](O)CC[C@@]43C)[C@@H]2CC[C@]12O[C@@H]1C[C@H](C)CN[C@H]1[C@H]2C [Jervine] | 91.9% and 81.4% | 85.2% | 89.1% | 98.5% | 91.4% | 101% | 92.7% | 92.4%
CC(C)=CCC[C@]1(C)C=Cc2c(O)c3c(c(CC=C(C)C)c2O1)O[C@]12C(=C[C@@H]4C[C@H]1C(C)(C)O[C@@]2(C/C=C(/C)C(=O)O)C4=O)C3=O [Gambogic Acid] | 1.29% and 0.59% | 0.98% | 0.39% | 0.5% | 0.42% | 0.51% | 0.38% | 0.45%
CN1[C@@H]2CC[C@H]1C[C@@H](OC(=O)C(CO)c1ccccc1)C2 (some centres not stated) [Atropine sulfate monohydrate] | 93.4% and 94.7% | 100% | 104% | 112% | 100% | 105% | 100% | 99.6%
O=C(NC(=O)c1c(F)cccc1F)Nc1ccc(OC(F)(F)C(F)OC(F)(F)F)c(Cl)c1 (configuration not stated) [Novaluron] | 110% and 101% | 113% | 94.2% | 98.4% | 106% | 106% | 98.1% | 109%
CC[C@H](C)[C@@H]([C@@H](CC(=O)N1CCC[C@H]1[C@H](OC)[C@@H](C)C(=O)N[C@H](C)[C@@H](O)c1ccccc1)OC)N(C)C(=O)[C@@H](NC(=O)[C@@H](NC)C(C)C)C(C)C [Monomethyl auristatin E (MMAE)] | 11.7% and 32% | 30.1% | 7.27% | 8.86% | 0.32% | 0.5% | 0.78% | 2.69%
Cc1cc2c(C(C)C)c(O)c(O)c(C=O)c2c(O)c1-c1c(C)cc2c(C(C)C)c(O)c(O)c(C=O)c2c1O | 2.58% and 2.65% | 13.3% | 11.7% | 15.4% | 0.51% | 1.24% | 0.59% | 1.12%
C=CC(=C)C [Isoprene] | 102% and 103% | 105% | 103% | 106% | 95.6% | 108% | 103% | 109%
O=C(O[C@H]1C[N+]2(CCCOc3ccccc3)CCC1CC2)C(O)(c1cccs1)c1cccs1 [Aclidinium Bromide] | 104% and 98.9% | 101% | 108% | 111% | 103% | 106% | 106% | 106%
CC12NC(Cc3ccccc31)c1ccccc12 (single isomer, unassigned; (+)) [(+)-MK 801 maleate] | 92.8% and 93.5% | 93.2% | 85.7% | 91.7% | 91% | 91.5% | 86.7% | 99.1%
CN(C)[C@@H]1C(=O)C(C(N)=O)=C(O)[C@@]2(O)C(=O)C3=C(O)c4c(O)cccc4[C@@](C)(O)[C@H]3[C@H](O)[C@@H]12 [Oxytetracycline (Terramycin)] | 86.7% and 82.8% | 85.9% | 90.8% | 87.4% | 87.5% | 88.3% | 84.5% | 90%
Cc1cccc(C)c1NC(=O)CN1CCCC1=O [Nefiracetam (Translon)] | 108% and 104% | 107% | 109% | 107% | 105% | 100% | 103% | 110%
COC1=CC23CCN(C)C(Cc4ccc(OC)c(O)c42)C3=CC1=O (configuration not stated) [Sinoacutine] | 110% and 102% | 101% | 103% | 101% | 108% | 103% | 101% | 104%
CCN1CCN(C(=O)Cc2ccc(Nc3ncc(F)c(Nc4ccc(C(=O)Nc5ccccc5Cl)cc4)n3)cc2)CC1 [Aurora A Inhibitor I] | 0.7% and 0.51% | 15.3% | 0.53% | 3.65% | 0.41% | 0.49% | 4.67% | 4.81%
CC(C)=CCCC(C(=O)O)C1CCC2(C)C3=C(CCC12C)C1(C)CCC(=O)C(C)(C)C1CC3 (stereo not drawn) [Beta-Elemonic] | 96% and 89.7% | 87.7% | 92.7% | 99% | 88.8% | 93.1% | 100% | 101%
CCCCCCC(=O)O[C@H]1CC[C@H]2[C@@H]3CCC4=CC(=O)CC[C@]4(C)[C@H]3CC[C@]12C [Testosterone Enanthate] | 91.4% and 86% | 88.5% | 66.5% | 61.8% | 50.1% | 20.5% | 23.7% | 25.8%
Cc1ccccc1-n1c(CF)nc2ccc(N)cc2c1=O [Afloqualone] | 88.1% and 90.6% | 86.5% | 84.5% | 95.7% | 93.2% | 96.2% | 110% | 94.4%
CCc1c2c(nc3ccccc13)-c1cc3c(c(=O)n1C2)COC(=O)[C@]3(O)CC [7-Ethylcamptothecin] | 7.64% and 19.6% | 10.4% | 5.75% | 3.52% | 0.48% | 0.48% | 0.36% | 0.82%
COc1ccc(C(=O)N2CCCC2=O)cc1 [Aniracetam] | 105% and 106% | 110% | 107% | 109% | 110% | 109% | 118% | 106%
NCC(CC(=O)O)c1ccccc1 (configuration not stated) [Phenibut] | 105% and 102% | 102% | 102% | 109% | 108% | 104% | 96.7% | 116%
